Data published in PubChem BioAssay (Tox21).
Results filed as inconclusive are left out. Entries that show only a call come without a potency. Active and inactive are the calls of the source. Calls follow the shape of the full dose curve.
Also: nearly all actives have a fitted effect of over 45% in size.

Experiment: p53 small molecule agonists, cell-based qHTS assay with rat liver microsomes: qHTS cell viability counter screen (AID 1963580)
Conditions: p53RE-bla HCT-116 + rat microsomes, ATP viability, 16 h; series mostly up to 66 µM
Summary of the method: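 Cytotoxicity counter screen: intracellular ATP read by CellTiter-Glo luminescence in the p53 reporter wells. HCT-116 p53RE-bla cells were treated for 16 h at 37 C alongside rat liver microsomes and NADPH, each 0.5 mg/mL final.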
In the case of `c1cc(OCC2CO2)ccc1Cc1ccc(OCC2CO2)cc1` (centres undefined), the Potency is reported as “inactive”. In the case of `NNC(N)=O`, the Potency is reported as “inactive”. For `CN1CCc2cc3c(cc2C1O)OCO3` (centres undefined), the Potency was “inactive”. In the case of `Fc1ccc(Oc2ccnc3cc(Cl)cc(Cl)c23)cc1`, the Potency is reported as “inactive”. For `O=C1C(I)=CC(=C(c2cc(I)c(O)c(I)c2)c2ccccc2C(=O)O)C=C1I`, the Potency was “inactive”. With `O=NN1CCNCC1` the Potency was “inactive”. For `Oc1ccc([C@H]2CNCc3c2ccc(O)c3O)cc1O`, the Potency was “inactive”. With `CCC1(CC)C(=O)N=C(O)NC1=O` the Potency was “inactive”. For `CSC(=O)c1c(C(F)F)nc(C(F)(F)F)c(C(=O)SC)c1CC(C)C`, the Potency was “inactive”. For `CCOP(=S)(Oc1ccc([N+](=O)[O-])cc1)c1ccccc1` (centres undefined), the Potency was “inactive”. With `OC(c1ccc(Cl)cc1)(c1ccc(Cl)cc1)C(Cl)(Cl)Cl` the Potency was “inactive”. In the case of `CC(C)(c1ccccc1)c1ccc(O)cc1`, the Potency is reported as “inactive”. With `O=C1NCN(c2ccccc2)C12CCN(CCCOc1ccc(F)cc1)CC2` the Potency was “inactive”. For `Brc1ccc(Oc2ccc(Br)cc2Br)c(Br)c1`, the Potency was “inactive”.

Experiment: p53 small molecule agonists, cell-based qHTS assay: qHTS cell viability counter screen (AID 1963581)
Conditions: p53RE-bla HCT-116 viability, ATP luminescence, 16 h; series mostly up to 66 µM
Summary of the method: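 ATP content measured by luminescence in HCT-116 p53RE-bla cells treated 16 h at 37 C, same wells as the reporter screen.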
For `Nc1nc(N)c(N)c(N)n1`, the Potency was “inactive”. For `CCOP(=S)(NC(C)C)Oc1ccccc1C(=O)OC(C)C` (centres undefined), the Potency was “inactive”. With `COC(=O)C(C)N(C(=O)c1ccco1)c1c(C)cccc1C` (centres undefined) the Potency was “inactive”. With `CCCCCCCc1ccc(O)cc1` the Potency was “inactive”. For `CCOP(=O)(OCC)Oc1nc(Cl)c(Cl)cc1Cl`, the Potency was “inactive”. In the case of `O=c1ssc(Cl)c1Cl`, the Potency is reported as “inactive”. In the case of `CCCN(CCC)c1c([N+](=O)[O-])cc(C(F)(F)F)cc1[N+](=O)[O-]`, the Potency is reported as “inactive”. In the case of `CNC(=O)N(C)c1nc2ccccc2s1`, the Potency is reported as “inactive”. For `c1ccc2c(c1)cc1ccc3cccc4ccc2c1c34`, the Potency was “inactive”. With `CC(C)(O)c1cnn2c(-c3ccc(F)c(-c4c(F)cccc4C#N)c3)cnc2n1` the Potency was “inactive”. With `CCOc1cc(C(C)(C)C)ccc1C1COC(c2c(F)cccc2F)=N1` (centres undefined) the Potency was “inactive”. For `CC(C)(C)C(O)/C(=C\c1ccc(Cl)cc1Cl)n1cncn1` (centres undefined), the Potency was “inactive”. In the case of `NC1CCC(CC2CCC(N)CC2)CC1` (centres undefined), the Potency is reported as “inactive”. With `O=[N+]([O-])c1ccc(Oc2ccc(C(F)(F)F)cc2[N+](=O)[O-])cc1` the Potency was “inactive”. With `CCCN(CC1CC1)c1c([N+](=O)[O-])cc(C(F)(F)F)cc1[N+](=O)[O-]` the Potency was “inactive”. With `OCC(c1ccc(Cl)cc1)c1ccc(Cl)cc1` the Potency was “inactive”. For `COC(C)(C)CCC[C@H](C)C/C=C/C(C)=C/C(=O)OC(C)C`, the Potency was “inactive”. With `CCCSP(=S)(OCC)Oc1ccc(Cl)cc1Cl` (centres undefined) the Potency was “inactive”. In the case of `O=C(N[C@H](c1ccccc1)[C@@H]1CN2CCC1CC2)c1c(Cl)ccc(C(F)(F)F)c1Cl`, the Potency is reported as “inactive”. With `c1cc(OCC2CO2)ccc1Cc1ccc(OCC2CO2)cc1` (centres undefined) the Potency was “inactive”. In the case of `Cc1cc(C2CC2)nc(Nc2ccccc2)n1`, the Potency is reported as “inactive”. With `NNC(N)=O` the Potency was “inactive”. With `CN1CCc2cc3c(cc2C1O)OCO3` (centres undefined) the Potency was “inactive”. With `Fc1ccc(Oc2ccnc3cc(Cl)cc(Cl)c23)cc1` the Potency was “inactive”. For `O=NN1CCNCC1`, the Potency was “inactive”. In the case of `Oc1ccc([C@H]2CNCc3c2ccc(O)c3O)cc1O`, the Potency is reported as “inactive”. In the case of `CCC1(CC)C(=O)N=C(O)NC1=O`, the Potency is reported as “inactive”. In the case of `CCCCN(CCCC)C(=S)S`, the Potency is reported as “inactive”. In the case of `NS(=O)(=O)C(F)(F)C(F)(F)C(F)(F)C(F)(F)C(F)(F)C(F)(F)C(F)(F)C(F)(F)F`, the Potency is reported as “inactive”. In the case of `CSC(=O)c1c(C(F)F)nc(C(F)(F)F)c(C(=O)SC)c1CC(C)C`, the Potency is reported as “inactive”. For `CCOP(=S)(Oc1ccc([N+](=O)[O-])cc1)c1ccccc1` (centres undefined), the Potency was “inactive”. For `OC(c1ccc(Cl)cc1)(c1ccc(Cl)cc1)C(Cl)(Cl)Cl`, the Potency was “inactive”. In the case of `CC(C)(c1ccccc1)c1ccc(O)cc1`, the Potency is reported as “inactive”. With `Brc1ccc(Oc2ccc(Br)cc2Br)c(Br)c1` the Potency was “inactive”. For `CCOC(=O)CCN(SN(C)C(=O)Oc1cccc2c1OC(C)(C)C2)C(C)C`, the Potency was “inactive”.
